Test results reported in PubChem BioAssay (Tox21).
Unmarked numbers belong to inactive results. Records with an inconclusive call do not appear. Entries that show only a call come without a potency. The source made the active and inactive calls. Unless noted, calls come from the whole dose curve; as a rule, active = well fitted curve in the direction sought with a large enough effect in the repeat runs; inconclusive = weak or mixed curves; inactive = no such curve, though single readings can be large; an effect the other way counts as inactive or inconclusive.

Experiments:
[1] = target: Androgen receptor (Homo sapiens) (UniProt P10275); assay: qHTS assay to identify small molecule antagonists of the androgen receptor (AR) signaling pathway using the MDA cell line in the presence of 0.5 nM R1881 (AID 1259243); note: nearly all actives have a fitted effect of over 50% in size; note: potency is the fitted concentration of half-maximal effect
In short: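 Steps: seed MDA-kb2 cells, incubate 5 hr at 37C; pin-transfer compounds in DMSO; add R1881 to 0.5 nM final; incubate 16 hr; add ONE-Glo, wait 30 min at room temperature; read luminescence.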

[2] = target: Estrogen receptor (Homo sapiens) (UniProt P03372); assay: qHTS assay to identify small molecule antagonists of the estrogen receptor alpha (ER-alpha) signaling pathway using the BG1 cell line in the presence of 0.1 nM 17-beta-estradiol (AID 1259244); note: nearly all actives have a fitted effect of over 50% in size
In short: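 After 5 days in hormone-depleted medium (charcoal-stripped serum, no phenol red), VM7Luc4E2 cells were seeded, incubated 24 h, then co-treated with compound and 0.1 nM (final) estradiol for 22 h before luminescence detection.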

[3] = qHTS assay to identify small molecule HDAC inhibitors (AID 1259364); note: top concentration of the series differs between compounds; nearly all actives have a fitted effect of over 45% in size
In short: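 Homogeneous cell-based luminescent assay of endogenous class I/II HDAC activity; HCT-116 cells, 2 h compound exposure, 30 min HDAC-Glo development at RT.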

[4] = qHTS assay to identify small molecule HDAC inhibitors - cell viability counter screen (AID 1259365); note: series mostly up to about 92 µM; nearly all actives have a fitted effect of over 50% in size
In short: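 Viability readout: CellTiter-Glo luminescence. Wild-type HCT-116 cells, 2hr compound treatment following overnight attachment at 37 C.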

[5] = qHTS assay to identify small molecule agonists of the sonic hedgehog signaling (Shh) pathway - cell viability counter screen (AID 1259366); note: nearly all actives have a fitted effect of over 50% in size
In short: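 Viability measured fluorometrically (CellTiter-Fluor, 1hr, 37C) in 3T3 Gli1-Luc reporter cells after 23hr compound exposure within a 24hr incubation at 37C/5% CO2.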

[6] = qHTS assay to identify small molecule antagonists of the sonic hedgehog signaling (Shh) pathway - cell viability counter screen (AID 1259367); note: nearly all actives have a fitted effect of over 55% in size
In short: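 Cells: 3T3 Gli1-Luc, 2,000/well, 4 hr pre-incubation. Compounds in DMSO, then conditioned medium. Incubation 24 hr, 37C, 5% CO2. CellTiter-Fluor at 23 hr, 1 hr, fluorescence.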

[7] = qHTS assay to identify small molecule agonists of the sonic hedgehog signaling (Shh) pathway (AID 1259368; calls by dose curve;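 note: NIH/3T3-derived 3T3Gli1-Luc cells carrying a stable Gli1-driven firefly luciferase reporter; series mostly up to about 92 µM; nearly all actives have a fitted effect of over 15% in size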)
In short: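 Steps: seed 3T3 Gli1-Luc cells, incubate 4 hr at 37 C, pin-transfer compounds in DMSO alongside a positive control, incubate 24 hr, add luciferase detection reagent, wait 30 min at room temperature, read luminescence.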

[8] = qHTS assay to identify small molecule antagonists of the sonic hedgehog signaling (Shh) pathway (AID 1259369; calls by dose curve; note: nearly all actives have a fitted effect of over 45% in size; note: potency is the fitted concentration of half-maximal effect)
In short: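 Inhibition of Shh signalling is measured as reduced Gli1-response-element firefly luciferase output in an NIH/3T3-derived stable reporter clone stimulated with conditioned medium for 24hr.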

[9] = qHTS assay to identify small molecule phospholipidosis (PLD) inducers (AID 1259344; active = well fitted curve in the direction sought with a large enough effect; an effect the other way counts as inactive or inconclusive)
In short: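 Phospholipidosis is scored by imaging LipidTOX-stained pits in HepG2 cells exposed to compound for 24 h at 37 C; pit counts and integrated intensities per well and per cell serve as outputs.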

[10] = target: Estrogen receptor beta (Homo sapiens) (UniProt Q92731); assay: qHTS assay to identify small molecule agonists of the estrogen receptor beta (ER-beta) signaling pathway (AID 1259377; active = well fitted activation curve with a large enough effect in the signal ratio in the repeat runs, not every such curve was filed as active; the % refers to the signal ratio)
In short: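 A UAS-controlled beta-lactamase reporter in ER-beta-UAS-bla HEK293T cells reports receptor activation. Compounds act for 16 hr at 37C in 2% charcoal-stripped serum, and a FRET substrate is read by fluorescence after 2 hours.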

Androgen receptor (Homo sapiens), sequence (P10275 whole entry, looked up): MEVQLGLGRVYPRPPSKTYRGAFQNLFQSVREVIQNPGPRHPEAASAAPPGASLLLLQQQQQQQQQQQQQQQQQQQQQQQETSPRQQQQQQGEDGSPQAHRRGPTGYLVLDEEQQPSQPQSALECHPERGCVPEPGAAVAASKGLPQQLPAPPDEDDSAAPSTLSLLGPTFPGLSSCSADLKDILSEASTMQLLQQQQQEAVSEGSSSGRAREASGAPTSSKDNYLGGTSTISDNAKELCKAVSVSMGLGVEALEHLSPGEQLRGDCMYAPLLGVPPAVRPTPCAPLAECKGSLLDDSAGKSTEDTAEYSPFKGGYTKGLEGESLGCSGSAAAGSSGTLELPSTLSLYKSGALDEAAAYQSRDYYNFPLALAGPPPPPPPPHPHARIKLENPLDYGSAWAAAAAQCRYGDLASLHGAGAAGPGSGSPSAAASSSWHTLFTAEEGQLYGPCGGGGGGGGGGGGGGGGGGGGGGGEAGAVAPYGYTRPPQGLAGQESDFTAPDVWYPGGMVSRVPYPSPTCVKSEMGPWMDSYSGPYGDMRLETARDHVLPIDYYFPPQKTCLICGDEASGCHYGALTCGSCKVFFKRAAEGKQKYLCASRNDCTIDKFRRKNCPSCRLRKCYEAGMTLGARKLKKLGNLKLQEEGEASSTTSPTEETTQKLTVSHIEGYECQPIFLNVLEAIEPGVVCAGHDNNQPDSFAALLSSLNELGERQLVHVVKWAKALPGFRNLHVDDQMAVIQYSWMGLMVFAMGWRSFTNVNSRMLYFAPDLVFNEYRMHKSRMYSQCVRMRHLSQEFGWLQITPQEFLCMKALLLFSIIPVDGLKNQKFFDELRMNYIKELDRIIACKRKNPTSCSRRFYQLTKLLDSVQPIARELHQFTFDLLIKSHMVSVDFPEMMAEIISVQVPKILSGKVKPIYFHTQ
Estrogen receptor beta (Homo sapiens), sequence (Q92731 whole entry, looked up): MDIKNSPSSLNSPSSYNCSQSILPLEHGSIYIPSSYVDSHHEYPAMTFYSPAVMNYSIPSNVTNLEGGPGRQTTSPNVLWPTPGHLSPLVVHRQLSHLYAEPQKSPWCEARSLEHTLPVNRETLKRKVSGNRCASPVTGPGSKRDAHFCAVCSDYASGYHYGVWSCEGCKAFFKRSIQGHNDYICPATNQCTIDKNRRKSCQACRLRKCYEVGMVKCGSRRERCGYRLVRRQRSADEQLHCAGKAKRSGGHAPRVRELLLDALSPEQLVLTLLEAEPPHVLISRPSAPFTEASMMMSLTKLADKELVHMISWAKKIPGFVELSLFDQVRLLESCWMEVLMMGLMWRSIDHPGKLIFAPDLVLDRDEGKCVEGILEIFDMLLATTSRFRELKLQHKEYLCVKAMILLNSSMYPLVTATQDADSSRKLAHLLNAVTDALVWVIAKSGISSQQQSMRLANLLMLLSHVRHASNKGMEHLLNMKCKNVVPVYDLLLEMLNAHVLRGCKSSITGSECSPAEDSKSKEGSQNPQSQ
Estrogen receptor (Homo sapiens), sequence (P03372 whole entry, looked up): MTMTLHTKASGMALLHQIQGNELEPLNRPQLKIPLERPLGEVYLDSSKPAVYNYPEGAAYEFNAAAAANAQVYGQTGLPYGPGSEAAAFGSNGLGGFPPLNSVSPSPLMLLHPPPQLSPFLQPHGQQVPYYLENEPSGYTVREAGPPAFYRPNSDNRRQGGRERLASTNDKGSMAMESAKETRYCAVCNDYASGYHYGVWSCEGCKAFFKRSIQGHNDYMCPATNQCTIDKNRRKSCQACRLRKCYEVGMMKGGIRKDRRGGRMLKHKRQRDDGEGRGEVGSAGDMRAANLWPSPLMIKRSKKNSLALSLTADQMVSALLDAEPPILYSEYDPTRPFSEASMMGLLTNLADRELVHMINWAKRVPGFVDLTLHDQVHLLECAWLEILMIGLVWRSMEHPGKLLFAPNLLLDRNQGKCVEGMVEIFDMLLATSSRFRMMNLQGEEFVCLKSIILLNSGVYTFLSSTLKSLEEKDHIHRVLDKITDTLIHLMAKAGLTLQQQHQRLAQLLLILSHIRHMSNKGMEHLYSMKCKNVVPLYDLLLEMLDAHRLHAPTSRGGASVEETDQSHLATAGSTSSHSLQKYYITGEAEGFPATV

Compound	Potency [1]	outcome [2]	Potency [3]	outcome [4]	Potency [5]	Potency [6]	outcome [7]	Potency [8]	outcome [9]	Potency [10]
CCCOC(=O)CC	inactive	inactive	inactive	inactive	inactive	inactive	inactive	inactive	–	–
CC(C)NNC(=O)c1ccncc1	inactive	–	inactive	inactive	inactive	inactive	inactive	inactive	inactive	–
O=C(c1ccccc1O)c1ccccc1O	24.1 µM (active)	inactive	inactive	–	inactive	inactive	inactive	–	–	inactive
CCOC(=O)COc1cc(-n2ncc(C(F)(F)F)c(C)c2=O)c(F)cc1Cl	inactive	inactive	inactive	inactive	inactive	inactive	inactive	inactive	–	–
Cc1ccc(-c2ccccc2C#N)cc1	11.9 µM (active)	inactive	inactive	inactive	inactive	inactive	inactive	inactive	–	inactive
CCCCCC(C)N (stereo unspecified)	inactive	–	inactive	–	inactive	inactive	inactive	inactive	inactive	–
Cc1coc2ccccc2c1=O	inactive	–	inactive	inactive	inactive	inactive	inactive	inactive	–	–
CC(=O)N1C[C@H](O)C[C@H]1C(=O)O	inactive	inactive	inactive	inactive	inactive	inactive	inactive	inactive	inactive	inactive
O=C(O)Cc1csc(-c2ccc(Cl)cc2)n1	inactive	inactive	inactive	inactive	inactive	inactive	inactive	inactive	inactive	inactive
C=C[Si](OC(C)=O)(OC(C)=O)OC(C)=O	inactive	inactive	inactive	inactive	inactive	–	inactive	30.6 µM (active)	–	–
COCCOC[C@H](CC1(C(=O)NC2CCC(C(=O)O)CC2)CCCC1)C(=O)Oc1ccc2c(c1)CCC2 (stereo partly specified)	inactive	inactive	inactive	inactive	–	–	inactive	inactive	–	–
CC1CCC(CO)CC1 (stereo unspecified)	inactive	inactive	inactive	inactive	inactive	inactive	inactive	inactive	–	inactive
Cc1ccc(-c2ncc(Cl)cc2-c2ccc(S(C)(=O)=O)cc2)cn1	inactive	inactive	inactive	inactive	inactive	inactive	inactive	inactive	inactive	inactive
